Each structure is given as a SMILES string. The whole screen tested about 1,300 compounds, of which about 420 (32%) were called active. Another 32% or so got no clear call; they are omitted. The list shows a part of the results. A number with no mark means an inactive call. Calls follow the shape of the dose curve; as a rule, active = well fitted inhibition curve with a large enough effect; inconclusive = small, poorly fitted or top-dose-only effect; inactive = no such curve, though single readings can be large or run the other way.
% is scaled to controls: 0 for no effect and ±100 for the full control effect; potency is read from the fitted curve at half-maximal effect.

In the test the target is C-terminal-binding protein 1 (Homo sapiens) (UniProt Q13363). In words: qHTS for Inhibitors of the Phosphatase Activity of Eya2: Carboxyl-terminal binding protein (CtBP) Counterscreen for Cherry-picked Compounds. Also: nearly all actives have a fitted effect of over 65% in size. The following applies: purified protein-protein binding, AlphaScreen, 3 h; series mostly up to 46.1 µM; activity change, negative = inhibition: at the top concentration. Put shortly: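 Cherry-picked compounds (final 2.5 nM–46 uM) were incubated 2 h at RT with 25 nM CtBP-6xHIS and 25 nM GST-E1A. Alpha beads (20 ug/mL) were then added for 1 h, light-protected; DMSO and E1A peptide inhibitor wells set the normalization.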
(In general: Quantitative high-throughput screening tests each substance at several concentrations.)
With `COc1ccc(N2CCN(Cc3cc4c(cc3Br)OCCO4)CC2)cc1`, the Potency was 12 µM (active).
Consider `CCOc1ccc2ccccc2c1C(=O)N[C@@H]1C(=O)N2[C@@H]1SC(C)(C)[C@@H]2C(=O)O`, for which the “activity change, negative = inhibition” value was -4.22%.
On to `Cc1ccc(-c2csc(N3CCN(CCCn4c(C(F)(F)F)nc5ccccc54)CC3)n2)cc1`, for which the “activity change, negative = inhibition” value is -13.7%.
On to `CCc1ccc2[nH]c3nc(SCC(=O)NCC4CCCO4)nnc3c2c1` (stereo not drawn), for which the Potency is 4.78 µM (active).
Consider `COc1ccc(C(=O)/C=C/Nc2ccc(S(=O)(=O)Nc3nc(C)cc(C)n3)cc2)cc1OC`, for which the Potency is 12 µM (active).
Turning to `COc1ccc(-n2c(CN3CCN(c4ccccc4OC)CC3)nc3ccc([N+](=O)[O-])cc3c2=O)c(OC)c1`, the “activity change, negative = inhibition” value is -17%.
The same measure, in the same setting: the figure for `CN(C)S(=O)(=O)n1cnc2ccccc21` is 2.9%; for `CC1(C)CC(=O)c2c(oc3ccc(NS(=O)(=O)c4cccc5cccnc45)cc23)C1` it is -5.13%.
As for `COc1ccc(S(=O)(=O)N2CCCCC2)cc1NC(=O)c1[nH]c(C)c(C(C)=O)c1C`, the “activity change, negative = inhibition” value was -26.5%.
The same measure, in the same setting: the same measure for `Nc1nc2cc3ccccc3cc2[nH]c1=O`: -9.19%.
As to `NC(=O)c1c(NC(=O)c2ccc(N3C(=O)CCC3=O)cc2)sc2c1CCCC2`, the Potency is 0.478 µM (active).
In the case of `O=C1/C(=C/c2ccco2)SC(=S)N1c1cccnc1`, the Potency was 15.1 µM (active).
On to `O=C(O)c1ccc2c(=O)n3cc(C(=O)c4ccccc4O)cc(Cl)c3nc2c1`, for which the Potency was 12 µM (active).
Still for that read-out and setting: the same measure for `CN(C)CCNc1ccc2ncn3c4ccc(O)cc4c(=O)c1c23`: 1.9 µM (active).
With `O=S(=O)(O)c1ccc2c(N=Nc3ccc(S(=O)(=O)O)c4ccccc34)c(O)c(S(=O)(=O)O)cc2c1`, the Potency was 9.53 µM (active).
For the compound `CCn1c(SCC(=O)N2CCN(c3ccccc3)CC2)nc2c(c1=O)SC(C)C2` (stereo not drawn), the “activity change, negative = inhibition” value was -14.2%.
For the compound `Cc1ccc(NC(=O)CSc2cccc3cccnc23)c(C)c1`, the Potency was 9.53 µM (active).
On the same count and under the same terms, the figure for `COc1ccc(/C=C2\CCc3ccccc3C2=O)cc1CN1CCOCC1` is 13.5 µM (active).
Consider `Cc1ccccc1NC(=O)CSc1ccc(-c2ccccn2)nn1`, for which the Potency is 3.79 µM (active).
Consider `Cc1cc(C(=O)c2ccccc2)cc(C)c1O`, for which the “activity change, negative = inhibition” value was -57.8%.
Regarding `Cc1oc2cc([N+](=O)[O-])c(O)c([N+](=O)[O-])c2c1C(=O)c1ccc(Cl)cc1`, the Potency is 16.9 µM (active).
Regarding `Cc1ccc(OCC(=O)Nc2ccccc2N2CCCC2)c(C)c1`, the “activity change, negative = inhibition” value was -21.3%.
As to `Cc1cccc(C)c1Nc1c(-c2ccccn2)nc2ccccn12`, the Potency is 7.57 µM (active).
The same measure, in the same setting: the same measure for `Cc1[nH]n(-c2cccc3ccccc23)c(=O)c1C=Nc1ccc2[nH]c(=O)[nH]c2c1`: 7.57 µM (active); for `COc1ccc(C2CC(c3ccccc3OC(=O)/C=C/c3ccccc3)=NN2C(C)=O)cc1` (stereo not drawn): 1.69 µM (active); for `Clc1ccc(-c2ccc(CNCc3ccccn3)o2)cc1`: 12 µM (active).
As for `COc1ccc(N)cc1-n1c(C)ccc1C`, the “activity change, negative = inhibition” value is -6.45%.
As to `CCOc1ccc(S(=O)(=O)NCc2ccc(C)cc2)c2cccnc12`, the “activity change, negative = inhibition” value was -4.12%.
On to `CC1CN(C(=O)c2cc(S(=O)(=O)N(C)c3ccc(F)cc3)ccc2Cl)CC(C)O1` (stereo not drawn), for which the “activity change, negative = inhibition” value is 1.04%.
For `COc1cc(C(C(=O)NC2CCCCC2)N(C(=O)Cc2c[nH]c3ccccc23)c2ccc(C)cc2)cc(OC)c1OC` (stereo not drawn), the “activity change, negative = inhibition” value is -17%.
For `CNC(=O)c1ccc(Nc2nnc(-c3ccc(C(N)=O)cc3)c3ccccc23)cc1`, the Potency is 6.75 µM (active).
The same measure, in the same setting: the figure for `O=c1c2ccccc2oc2nc3n(c(=O)c12)CCCS3` is 12 µM (active).
For the compound `O=C(O)C1=NN(c2cc(Cl)c(S(=O)(=O)O)cc2Cl)C(=O)C1`, the “activity change, negative = inhibition” value is -1.01%.
On to `N[C@@H](Cc1cnc[nH]1)C(=O)Nc1ccc2ccccc2c1`, for which the Potency is 19 µM (active).
Regarding `CC(=O)Oc1ccc(N2C(=O)c3cccc4c([N+](=O)[O-])ccc(c34)C2=O)cc1`, the “activity change, negative = inhibition” value is -18.6%.
On to `Cc1c(CCC(=O)NCCCCCC(=O)O)c(=O)oc2cc3occ(-c4ccccc4)c3cc12`, for which the Potency is 8.49 µM (active).
Still for that read-out and setting: the same measure for `Cn1ccc2c(N3CCCC3)cc3c(c21)C1CCC3C1` (stereo not drawn): 15.1 µM (active).
With `O=C(CSc1ccc(-c2ccccn2)nn1)N1CCCCC1`, the Potency was 7.57 µM (active).
The same measure, in the same setting: the figure for `Nc1[nH]nc2ncc3cc4ccccc4nc3c12` is 10.7 µM (active).
With `CN(C)c1ccc(/C=C/c2ccnc3ccc(-c4ccccc4)cc23)cc1`, the Potency is 12 µM (active).
For the compound `COc1ccc(Cl)cc1NC(=O)CCCn1c(=O)c2cccn2c2cccnc21`, the “activity change, negative = inhibition” value was -46.3%.
`Cc1ccc(-c2n[nH]c(=O)c3ccccc23)cc1S(=O)(=O)Nc1ccccc1`: the “activity change, negative = inhibition” value was -25.8%.
For `O=C(/C=C/c1cccc([N+](=O)[O-])c1)Nc1cccc(NC(=O)c2cccs2)c1`, the “activity change, negative = inhibition” value is -26.4%.
With `O=C(O)c1c(C(=O)N2N=C3/C(=C/c4ccccc4)CCCC3C2c2ccccc2)cccc1[N+](=O)[O-]` (stereo not drawn), the “activity change, negative = inhibition” value is -5.07%.
For the compound `CC(C)c1ccc2oc(-c3ccc(NC(=O)c4ncn[nH]4)cc3)nc2c1`, the Potency is 12 µM (active).
For the compound `COc1cc(C)c(/C=C/C(C)=C/C=C/C(C)=C/C(=O)O)c(C)c1C`, the “activity change, negative = inhibition” value is -7.68%.
As to `COc1cc(C(=O)Nc2cccc(NC(=O)c3cccs3)c2)cc(OC)c1OC`, the “activity change, negative = inhibition” value was -26.5%.
Turning to `O=C(O)CSCc1nc2cccnc2n1C1CCCCC1`, the “activity change, negative = inhibition” value was -5.89%.
